Reference: ChEMBL document CHEMBL3988442, “University of Dundee, Small-Polar-MMV Screening Library” (2021)
Screen size: about 48,000 compounds; about 13,000 (27%) showed an effect of 50% or more. The list shows a part of the results.

System: Wolbachia pipientis
Test: Anti-Wolbachia Cell-Based Screen
Format: functional
Set-up: scale not given: in the data most compounds retested in dose-response had high values
Details: 5 µM

First: O=C(NCCCn1nc2ccccn2c1=O)NC1CCC(O)CC1 (configuration not stated)
Second: NS(=O)(=O)CCNC(=O)c1nnn(-c2ccccc2)c1C1CC1
The “Percent Effect” value of the first is higher: -5.846% for the first, -6.368% for the second.

Going from `CC(CCSc1ccccc1)N1CCCN(C(N)=O)CC1` (configuration not stated) to `CCNC(=O)N1CCN(c2nc3ccccc3n2C)CC1`, the “Percent Effect” value rises from 1.732% to 113.5%.

Compared with `COc1cc2c(cc1OC)S(=O)(=O)N(Cc1cnn(C)c1)C2=O`, `CNC(=O)c1cnc(/C=C/c2cc(OC)c3c(c2)OCCO3)s1` is higher in “Percent Effect” value: -5.179% for the first, 15.86% for the second.

Going from `CCN(Cc1cccc(-c2ccncc2)c1)S(C)(=O)=O` to `CN(Cc1ccc([S+](C)[O-])cc1)c1ccccn1` (configuration not stated), the “Percent Effect” value falls from 22.59% to -21.98%.

First: COc1ccnc(N2CCC(OCCN3CCCCC3)C2)n1 (configuration not stated)
Second: CNC(=O)[C@@H]1CN(C(=O)C2CCC2)C[C@H]1c1ccnc(N2CCCC2)n1.Cl
The “Percent Effect” value of the first is lower: -2.392% for the first, 84.63% for the second.

Going from `CCCS(=O)(=O)N1CCC2(CN(c3ccsc3)C(=O)CN2C)C1.O=C(O)C(F)(F)F` (configuration not stated) to `CCN(C)c1ncnc2c1CCN(C(=O)c1ccsc1)CC2.O=C(O)C(F)(F)F`, the “Percent Effect” value falls from 2.599% to -2.544%.

Going from `CC(C)c1nc(CN(C)C2CCN(CC(F)(F)F)C2)no1` (configuration not stated) to `Cc1nc(CN2CCC(N(C)Cc3noc(C(C)C)n3)C2)cs1` (configuration not stated), the “Percent Effect” value rises from 0.6339% to 19.33%.

Compared with `CN(c1ccc(C#N)cn1)C1CCCN(Cc2noc(C3CC3)n2)C1` (configuration not stated), `CN(Cc1noc(C2CC2)n1)C1CCN(CCn2cc(C#N)cn2)C1` (configuration not stated) is higher in “Percent Effect” value: 3.102% for the first, 90.88% for the second.

Going from `CC(C)c1nc(CN(C)C2CCN(CCn3cc(C#N)cn3)C2)no1` (configuration not stated) to `Cc1nc(CN(C)C2CCN(CCn3cc(C#N)cn3)C2)no1` (configuration not stated), the “Percent Effect” value rises from 72.8% to 105.6%.

Going from `CCc1nc(CN(C)C2CCN(CCn3cc(C#N)cn3)C2)no1` (configuration not stated) to `CN(CC1CN(CCn2cc(C#N)cn2)CCO1)c1cccnn1` (configuration not stated), the “Percent Effect” value falls from 10.97% to -17.7%.

Compared with `CC(C)c1nc(CN(C)C2CCN(CCc3ccncc3)C2)no1` (configuration not stated), `Cc1ncsc1CCN1CCC(N(C)Cc2noc(C(C)C)n2)C1` (configuration not stated) is lower in “Percent Effect” value: 78.23% for the first, 6.438% for the second.

Compared with `Cc1nn(CCO)c(C)c1CNC1CCc2c(Cl)cccc21` (configuration not stated), `CCc1c(C)nn(CCNC(=O)C2CCCN(C(=O)N(C)C)C2)c1C` (configuration not stated) is lower in “Percent Effect” value: 9.566% for the first, -3.279% for the second.

Compared with `CCOC(C)c1nc(CN2CCN(CC(F)F)CC2)cs1` (configuration not stated), `CC(C)c1nc(CNC(=O)c2ccc(C(C)N3CCCCC3)o2)cs1` (configuration not stated) is higher in “Percent Effect” value: -28.37% for the first, 4.315% for the second.

First: CCc1c(C(=O)N2CC[C@H](N3CCOCC3)[C@H](CCCO)C2)csc1C
Second: CS(=O)(=O)N1CC[C@H]2C[C@@H](C(=O)N3CCOCC3)O[C@@H]2C1
The “Percent Effect” value of the first is higher: -10.58% for the first, -11.49% for the second.

Compared with `C=C(C)CN1CCC(c2n[nH]c(C3CC3)n2)CC1`, `CC(=O)N1CCCC1c1cc(N2CCN(CC3CC3)CC2)cc(C)n1` (configuration not stated) is higher in “Percent Effect” value: -34.27% for the first, 101% for the second.

Compared with `O=C(Nc1cccnc1)[C@H]1CO[C@H]2CCN(c3ncc(F)cn3)C[C@H]2C1.O=C(O)C(F)(F)F.O=C(O)C(F)(F)F`, `O=C(Nc1cnccn1)[C@H]1CO[C@H]2CCN(c3ncc(F)cn3)C[C@H]2C1.O=C(O)C(F)(F)F` is higher in “Percent Effect” value: -5.908% for the first, 104.1% for the second.

Going from `CNC(=O)[C@H]1CO[C@H]2CCN(c3ncc(F)cn3)C[C@H]2C1.O=C(O)C(F)(F)F` to `CN(C)C(=O)[C@H]1CO[C@H]2CCN(c3ncc(F)cn3)C[C@H]2C1.O=C(O)C(F)(F)F`, the “Percent Effect” value rises from 80.41% to 120.2%.

First: CN(C)C(=O)[C@H]1C[C@H]2OCC[C@H]2N(Cc2ccc(F)cc2)C1.O=C(O)C(F)(F)F
Second: CCc1ccc(CN2CC[C@@H]3CN(S(C)(=O)=O)CCO[C@@H]3C2)o1.O=C(O)C(F)(F)F
The “Percent Effect” value of the first is lower: -2.638% for the first, 2.069% for the second.

Compared with `CN1CCN(C(=O)[C@H]2C[C@@H]3CN(c4ncc(F)cn4)C[C@@H]3N2C)CC1.O=C(O)C(F)(F)F.O=C(O)C(F)(F)F.O=C(O)C(F)(F)F`, `Fc1cnc(N2CC[C@@H]3CN(Cc4ccncc4)CCO[C@@H]3C2)nc1.O=C(O)C(F)(F)F.O=C(O)C(F)(F)F.O=C(O)C(F)(F)F` is lower in “Percent Effect” value: 6.01% for the first, -11.92% for the second.

First: CC(=O)N1[C@H](Cn2cncn2)C[C@@H]2CN(c3ncc(F)cn3)CC[C@@H]21.O=C(O)C(F)(F)F
Second: O=C(Nc1cnccn1)[C@@H]1C[C@H]2OCC[C@H]2N(c2ncc(F)cn2)C1
The “Percent Effect” value of the first is higher: -4.782% for the first, -10.05% for the second.

Compared with `CS(=O)(=O)N1CCO[C@@H]2CN(C(=O)C3CC(F)(F)C3)C[C@@H]2C1`, `CS(=O)(=O)N1CCO[C@@H]2CN(C(=O)C3CCOC3)CC[C@@H]2C1` (some centres not stated) is lower in “Percent Effect” value: 99.59% for the first, 99.33% for the second.

Going from `CS(=O)(=O)N1CCO[C@@H]2CN(C(=O)COC3CCCC3)C[C@@H]2C1` to `CS(=O)(=O)N1CCO[C@@H]2CN(C(=O)N3CCCC3)CC[C@@H]2C1`, the “Percent Effect” value rises from -4.785% to 106.3%.

First: CC(C)NC(=O)N1CC[C@@H]2CN(S(C)(=O)=O)CCO[C@@H]2C1
Second: CS(=O)(=O)N1CCO[C@@H]2CN(C(=O)N3CCOCC3)CC[C@@H]2C1
The “Percent Effect” value of the first is higher: 112.1% for the first, 93.86% for the second.

Going from `Cc1ncc(S(=O)(=O)Nc2ccnn2C(C)C)[nH]1` to `Cc1ccc(-n2nnc(C(=O)NS(C)(=O)=O)c2C2CC2)cc1`, the “Percent Effect” value rises from -21.74% to -4.729%.

Going from `COCCN1CCN(C(=O)c2ccccc2C(C)=O)[C@H]2CS(=O)(=O)C[C@H]21` to `COC(=O)CNC(=O)N1CCN(c2nc3ccccc3n2C)CC1`, the “Percent Effect” value rises from -3.299% to 124.8%.

First: Cc1cccc(CN2CCCC3(Cc4ccccc4CNC3=O)C2)n1 (configuration not stated)
Second: COc1ccccc1CN1CCCC2(Cc3ccccc3CNC2=O)C1 (configuration not stated)
The “Percent Effect” value of the first is higher: 122.4% for the first, 121.9% for the second.

First: Cc1cccc(CN2CCCC3(CCN(c4cccnc4)C3=O)C2)n1 (configuration not stated)
Second: CN(Cc1cn2c(n1)CN(C(=O)c1cccnc1)CC2)Cc1ccco1
The “Percent Effect” value of the first is lower: -4.562% for the first, -4.152% for the second.

Compared with `O=C1NCC2(CCCN(Cc3ccccc3OCCO)C2)O1` (configuration not stated), `COCCC1(C(=O)O)CCCN(Cc2ccccc2OCCO)C1` (configuration not stated) is higher in “Percent Effect” value: -12.98% for the first, -7.98% for the second.

Going from `CCOC(=O)N1CCN(c2nc(NC)c3ccccc3n2)CC1` to `CCOC(=O)N1CCN(c2nc(N3CCCC3)c3ccccc3n2)CC1`, the “Percent Effect” value falls from -5.868% to -6.467%.

First: CCNC(=O)N1CCC(=Cc2ccccc2)CC1
Second: CCOC(=O)CCNC(=O)N1CCN(c2nc3ccccc3n2C)CC1
The “Percent Effect” value of the first is higher: 6.266% for the first, -6.682% for the second.

First: COC(=O)CNC(=O)N1CCC2(CC1)CC(c1ccccc1)CN(C)C2 (configuration not stated)
Second: CCOC(=O)C(C)NC(=O)N1CCN(c2nc3ccccc3n2C)CC1 (configuration not stated)
The “Percent Effect” value of the first is lower: -8.809% for the first, 155.3% for the second.

Compared with `Cn1c(SCC(=O)NC(C)(C#N)C2CC2)nc2ccccc21` (configuration not stated), `CS(=O)(=O)NC(=O)c1nnn(-c2ccccc2)c1C1CC1` is higher in “Percent Effect” value: -4.187% for the first, 97.89% for the second.

Going from `Cc1oc(NC(=O)C(C)N2CCN(C(C)(C)CO)CC2)c(C#N)c1C` (configuration not stated) to `Cc1n[nH]c(C)c1C1CCCN1C(=O)NCC(=O)NC(C)(C)C` (configuration not stated), the “Percent Effect” value falls from -7.519% to -8.161%.

Going from `O=C(Cc1cccc(F)c1F)NS(=O)(=O)c1cncc(Cl)c1` to `CS(=O)(=O)NC(=O)c1nnn(-c2cccc(F)c2)c1C1CC1`, the “Percent Effect” value rises from -8.127% to 110.8%.

Going from `Cc1ccc(OC2(C(=O)O)CCN(C/C=C/c3ccco3)CC2)cn1` to `CCOc1cccc(C(=O)N2CCCn3nc(CCC(=O)O)cc3C2)c1`, the “Percent Effect” value falls from 1.431% to -15.16%.

Going from `CCN1CCN(c2ccc(CNC(=O)c3c(C)noc3C)cn2)CC1` to `Cc1nc(CNCc2ccc(N3CCC(CO)CC3)nc2)cs1`, the “Percent Effect” value falls from 9.474% to -0.2455%.

Compared with `Cc1nc(C)n(CC(C)C(=O)N2CCC(NS(C)(=O)=O)CC2)n1` (configuration not stated), `CNC(=O)[C@@H]1CN(C(=O)C(C)C)C[C@H]1c1ccnc(N2CCCC2)n1.Cl` is higher in “Percent Effect” value: -0.2261% for the first, 109.4% for the second.

Going from `CS(=O)(=O)Cc1ccc(CNc2ncc(C#N)cc2Cl)cc1` to `COCCS(=O)(=O)NC(=O)c1nnn(-c2ccc(F)cc2)c1C1CC1`, the “Percent Effect” value rises from -4.102% to -1.625%.

First: CCN(C)C(=O)C1(c2ccc(F)cc2F)CCC1
Second: Cc1cc(F)ccc1S(=O)(=O)N1C[C@@H](C)[C@@](C)(O)C1
The “Percent Effect” value of the first is lower: -1.611% for the first, 6.812% for the second.

Compared with `CC(=O)N1CCCC1c1cc(N2CCN(CC(C)(C)C)CC2)cc(C)n1` (configuration not stated), `CC(=O)N1CCCC1c1cc(N2CCN(C3CCCC3)CC2)cc(C)n1` (configuration not stated) is lower in “Percent Effect” value: 123.3% for the first, 1.456% for the second.

First: O=C(Nc1cccc(N2CCN(CC3CC3)CC2)c1)N1CCCC1
Second: O=C([C@@H]1CCCO1)N1CCn2c(Cn3cccn3)cnc2C1
The “Percent Effect” value of the first is lower: 0.3876% for the first, 2.282% for the second.

Compared with `Cc1cccc(CNCc2c(C(C)C)nn(C)c2N2CCOCC2)n1`, `CNC(=O)C1CCCN(c2nc(-c3ccco3)nc3c2CCNCC3)C1` (configuration not stated) is lower in “Percent Effect” value: -7.798% for the first, -9.477% for the second.

Compared with `CC(C)NC(=O)c1nnn(-c2cccc(C(F)(F)F)c2)c1C1CC1`, `NC(=O)c1ccc(OCC(=O)NC2CCc3c(F)cccc32)cc1` (configuration not stated) is lower in “Percent Effect” value: 8.497% for the first, -9.741% for the second.

Going from `CC(C)N(C)Cc1ccccc1CNc1ccc2nncn2n1` to `CN(Cc1cc2n(n1)CCN(C(=O)c1cccnc1)C2)Cc1nccs1`, the “Percent Effect” value rises from -2.79% to 89.98%.

Going from `Cc1ccc(CC(=O)N2CCc3nnc(N(C)C)cc3C2)cn1` to `CN(Cc1cc2n(n1)CCN(C(=O)[C@H]1CCCO1)C2)Cc1nccs1`, the “Percent Effect” value rises from -3.136% to 100.4%.

Going from `CNC(=O)C1CCCN(C(=O)C2CCC2)C1` (configuration not stated) to `CN(Cc1cn2c(n1)CN(C(=O)C1CCCO1)CC2)Cc1ccco1` (configuration not stated), the “Percent Effect” value rises from -10.43% to 5.5%.
